Source: PubChem BioAssay
This excerpt belongs to a sample that is enriched for hits.
DUSP3 inh: VHR1 (DUSP3) phosphatase inhibition | P51452 | recombinant VHR phosphatase, colorimetric substrate read-out | inhibition, % at 20 µM | 50,000 tested, 0.7% active | AID 1992; in the data active = inhibition above about 60%
Target sequence (P51452 whole entry, looked up): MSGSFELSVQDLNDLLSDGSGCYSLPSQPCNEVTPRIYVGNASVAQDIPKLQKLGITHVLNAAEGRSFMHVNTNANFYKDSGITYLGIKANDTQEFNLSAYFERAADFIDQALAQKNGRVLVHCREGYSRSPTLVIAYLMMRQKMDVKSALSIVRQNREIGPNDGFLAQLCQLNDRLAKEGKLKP
Numbers stand for hits; – = inactive.

SMILES	DUSP3 inh
Cc1ccc(NC(=O)/C(=C/c2cccc([N+](=O)[O-])c2)NC(=O)c2ccccc2)c(Br)c1	–
COc1ccc(NC(=O)C2=C(C)NC(=S)NC2c2ccccc2F)cc1 (configuration not stated)	–
CC1=C(C(=O)OCc2ccccc2)C(c2c(F)cccc2Cl)CC(=O)N1 (configuration not stated)	112
CCOc1ccc(N2C(=O)/C(=C/c3ccc(I)o3)C(=O)NC2=S)cc1	85
O=[N+]([O-])c1ccc(Nc2nc(-c3ccccc3)cc(-c3ccccc3)n2)cc1	–
CC(c1ccccc1)N1C(=O)/C(=C\c2ccc(Cl)cc2Cl)SC1=S (configuration not stated)	–
Cc1ccc(C)n1-c1cccc2cccnc12	–
NC1=NC(=O)/C(=C\c2ccc(-c3cccc(C(=O)O)c3)o2)S1	–
COc1ccccc1C/C(N)=N/OC(=O)c1ccco1	96
Cc1ccccc1OCC(=O)Nc1ccc(Cl)cc1Cl	–
Cc1ccc(S(=O)(=O)/N=C2\C=C(Sc3ncn[nH]3)C(=O)c3ccccc32)cc1	63.5
O=C(O)CSCC(NC(=S)Nc1ccccc1)C(=O)O (configuration not stated)	–
Cc1ccc2c(c1)NC(c1ccc(F)cc1)C1=C(CC(c3ccccc3)CC1=O)N2 (configuration not stated)	–
COc1cc(C=C2C(=O)c3ccccc3C2=O)ccc1OCc1ccc(I)cc1	–
COc1cc(C(=O)N2c3ccccc3-c3c(ssc3=S)C2(C)C)cc(OC)c1OC	–
COc1ccc(C2=C/C(=C/c3ccc(OC)c(OC)c3)C(=O)O2)cc1	–
O=C(O)C1Nc2c(C(=O)N3CCCC3)cccc2C2C=CCC12 (configuration not stated)	–
Cc1ccc(N(CC(=O)NCc2ccccc2)S(C)(=O)=O)cc1Cl	–
COc1cc(/C=c2/sc3nc4c(Br)c(C)c(C)cc4n3c2=O)ccc1OCC(=O)O	–
O=C1NC(=S)N(c2ccccc2F)C(=O)/C1=C/c1ccc(I)o1	86
Cc1ccccc1OC(=O)COc1ccc(Cl)cc1Cl	116
CC(=O)Nc1ccc(NC(=S)Nc2ccccc2)cc1	–
CCN(CC)c1ccc(NC(=O)COc2ccc(OC)cc2)cc1	–
Cn1/c(=N/N=C/c2ccncc2)sc2ccccc21	–
N#C/C(=C/c1ccc([N+](=O)[O-])o1)C(=O)Nc1cccc(Br)c1	–
SMILES	DUSP3 inh
Cc1cc2c(cc1C)CN(c1cccc(C(=O)NN)c1)C2	–
O=C1CC(c2ccccc2)CC2=C1C(c1ccc(O)cc1)Nc1ccc(C(=O)c3ccccc3)cc1N2 (configuration not stated)	–
NC1=NC(=O)/C(=C/c2ccc(OC(=O)c3ccc(Cl)c(Cl)c3)cc2)S1	–
CCOC(=O)c1ccc(NC(=S)NC(NC(=O)CC(C)C)C(Cl)(Cl)Cl)cc1 (configuration not stated)	–
C=CCN1C(=O)/C(=C\c2ccc(-c3cccc([N+](=O)[O-])c3)o2)C(=O)NC1=S	–
Cc1ccc(NCC(=O)N/N=C\C=C\c2ccco2)cc1	–
Cc1ccc(/C=C2\SC(=S)N(CCC(=O)Nc3nccs3)C2=O)cc1	–
Cc1ccc(C(=O)O)cc1-n1c(C)ccc1C	–
COc1ccc(CC(=O)N2N=C(C)CC2(O)c2ccc(Br)cc2)cc1OC (configuration not stated)	–
N#C/C(=C\c1ccc(-c2cccc([N+](=O)[O-])c2)o1)C(=O)Nc1ccccc1O	–
Cc1ccc(-c2ccccc2)n1-c1ccc(O)c(C(=O)O)c1	99
COc1ccccc1C=C1C(=O)NC(=S)N(c2ccccc2F)C1=O	–
Cc1cc2c(cc1C)-c1nnc(-c3ccco3)n1C(C)(C)C2	–
COc1ccc(N(CC(=O)Nc2cc(C)ccc2C)S(C)(=O)=O)c(OC)c1	–
O=C1c2ccccc2NC(c2ccccc2)N1O (configuration not stated)	–
Nc1ccc(C2=Nc3cccc4cccc(c34)N2)cc1	85
CCOc1cc(N2CCOCC2)c(OCC)cc1N	88.3
CC1(C)c2ssc(=S)c2-c2ccccc2N1C(=O)CSc1nnc(N)s1	–
CCOC(=O)C1=NNC(C(=O)OCC)(C(=O)OCC)C1c1ccccc1 (configuration not stated)	101.2
O=C(c1ccccc1)N1CCN(CCN2C(=O)c3cccc4cccc(c34)C2=O)CC1	–
COc1ccc2c(c1OC)C(=O)N(c1nc(-c3ccc(O)cc3)cs1)C2=O	–
Cc1cc2c(cc1C)NC(c1c(F)cccc1F)C1=C(CC(C)(C)CC1=O)N2 (configuration not stated)	–
O=c1[nH]c2ccc(N=Cc3cn(Cc4ccc(Cl)cc4Cl)c4ccccc34)cc2[nH]1	–
CCCCC(=O)Nc1ccc(C(=O)OCCC)cc1	107
Cc1cc(C)c2oc(-c3ccc(NS(=O)(=O)c4ccccc4)cc3)nc2c1	–
SMILES	DUSP3 inh
O=C(NC(=S)Nc1ccc2oc3ccccc3c2c1)c1ccccc1	–
Cn1cccc1CN1CCN(Cc2ccncc2)CC1	–
C=CCN1C(=O)NC(=O)/C(=C\c2ccc(OCc3ccc(Cl)cc3)c(OC)c2)C1=O	–
CCOC(=O)c1ccc2c(c1)C1C=CCC1C(c1cccc3ccccc13)N2 (configuration not stated)	–
CCCCCCCc1ccc(C(=O)Nc2nccs2)cc1	–
CCC(=O)N1c2ccccc2NC2=C(C(=O)CC(c3ccccc3)C2)C1c1ccc(OC)cc1 (configuration not stated)	102.6
Cc1ccc(N=Cc2c(O)ccc3ccccc23)nc1	–
